SMN2 splice up: SMN2 splice variant enhancement | HEK293 SMN2-luciferase splicing reporter, luminescence, 30-36 h | Potency, µM (top dose mostly 46.1 µM), for inactives: top-dose activity change, positive = activation, actives largely listed as activators | 210,000 tested, 2.8% active | AID 1458; note: % of control where 0% means no effect; nearly all actives have a fitted effect of over 55% in size
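qHTS luciferase splicing reporter: luminescence rises when SMN2 exon 7 is included in transfected HEK293 cells. Compound exposure lasted 30-36 h at 37C, with 4.5 mM final sodium butyrate as control, followed by a ONE-Glo read.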
NPC1 prom act: activators of NPC1 promoter; Huh7 NPC1 promoter luciferase reporter, 24 h; Potency, µM (doses to about 9.22 µM), for inactives: at the top dose activation, most hits filed as activators; 320,000 tested, 2.4% active; note: % of control where 0% means no effect; nearly all actives have a fitted effect of over 60% in size
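Cells: Huh7 expressing luciferase under the NPC1 promoter, 1500/well. Seeded 2 h, compound added, incubated 24 h at 37 °C. Luciferase reagent, 10 min ambient, then luminescence.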
FLuc modulator: firefly luciferase modulation, counter-screen for miR-21 project | AID 588342 | P08659 | Potency, µM (series often up to 57.5 µM), for the others: top-dose activity change, negative = inhibition, hits mostly inhibitors | 360,000 tested, 6.9% active | purified FLuc, Km substrates, luminescence inhibition;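 note: plate controls were vehicle for no effect and reference inhibitor for full effect; nearly all actives have a fitted effect of over 55% in size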
Target sequence (P08659 whole entry, looked up): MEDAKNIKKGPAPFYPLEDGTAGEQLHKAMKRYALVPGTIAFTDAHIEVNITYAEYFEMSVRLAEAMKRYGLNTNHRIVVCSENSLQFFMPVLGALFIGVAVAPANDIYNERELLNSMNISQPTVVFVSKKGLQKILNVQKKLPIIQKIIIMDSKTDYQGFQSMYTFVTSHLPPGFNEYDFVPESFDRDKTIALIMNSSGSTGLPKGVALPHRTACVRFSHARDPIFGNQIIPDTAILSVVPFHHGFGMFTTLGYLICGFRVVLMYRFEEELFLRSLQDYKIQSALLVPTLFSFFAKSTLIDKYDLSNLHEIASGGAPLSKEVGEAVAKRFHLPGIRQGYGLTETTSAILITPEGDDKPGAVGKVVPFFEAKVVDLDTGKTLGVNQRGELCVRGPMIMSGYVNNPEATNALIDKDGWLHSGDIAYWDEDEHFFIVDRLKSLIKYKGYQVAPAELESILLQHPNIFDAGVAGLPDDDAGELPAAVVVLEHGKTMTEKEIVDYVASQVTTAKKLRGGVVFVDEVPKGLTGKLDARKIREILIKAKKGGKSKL
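Biochemical qHTS of compounds, final roughly 60 µM downward over six points, against 10 nM purified firefly luciferase using Km concentrations of substrates (10 uM D-luciferin, 10 uM ATP) in Tris acetate pH 7.5 buffer; luminescence output.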
Rab9 prom act: Rab9 promoter activation; Huh7 Rab9 promoter-luciferase reporter, luminescence, 24 h; Potency, µM (titrated, usually from 9.22 µM), without a hit: at the highest dose activation, negative = inhibition, hits mostly activators; 320,000 tested, 2.8% active; AID 485297; note: % of control where 0% means no effect; nearly all actives have a fitted effect of over 60% in size
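Using Huh7 cells stably transfected with Rab9 promoter–luciferase, compounds were incubated 24 h at 37 °C, 5% CO2; luciferase luminescence was read 10 min after reagent addition.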
ELG1 genotoxic: induces genotoxicity in HEK293T cells with luciferase-tagged ELG1; HEK293T ELG1-luciferase reporter, luminescence, 16 h; Potency, µM (top dose mostly 46 µM), for inactives: at the top dose activity change, positive = activation, hits mostly activators; 330,000 tested, 1.3% active; AID 504466; note: % of control where 0% means no effect; nearly all actives have a fitted effect of over 60% in size
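DMSO vehicle served as control against compound-treated ELG1-luciferase HEK293T cells; exposure lasted 16 hr at 37 °C and 5% CO2, followed by ONE-Glo luminescence detection after 30 min.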
Active calls of the source: *; [ ] = remark or other dose. The list is not random: actives were taken first. Their share in the collection is about 7.4%. Calls come from the whole dose curve; as a rule, active = well fitted curve in the direction sought with a large enough effect; inconclusive = small, poorly fitted or top-dose-only effect, or another doubt; inactive = no such curve, though single readings can be large; an effect the other way counts as inactive or inconclusive. Potency is the fitted concentration of half-maximal effect.

`Cc1ccccc1C(=O)O/N=C(\N)Cc1cccs1` gave NPC1 prom act inconclusive, FLuc modulator 12µM*, Rab9 prom act inconclusive and ELG1 genotoxic inconclusive.
For Nc1nc(SCc2ccc(Cl)cc2)ns1 the results were SMN2 splice up 4%, NPC1 prom act 19%, FLuc modulator inconclusive, Rab9 prom act 15% and ELG1 genotoxic 17%.
Screening O=C(Nc1ccc(C2SCCS2)cc1)c1ccccc1 returned NPC1 prom act 1.1µM*, FLuc modulator 0.85µM*, Rab9 prom act 1.4µM* and ELG1 genotoxic inconclusive.
`Cc1ccc(NC(=O)CN2C(=O)CCc3cc(S(=O)(=O)N4CCOCC4)ccc32)c(C)c1` gave FLuc modulator -2%.
For CC(=O)c1c(CC(=O)O)[nH]n(-c2nc3ccccc3s2)c1=O the results were SMN2 splice up -22%, NPC1 prom act 21%, FLuc modulator 12µM*, Rab9 prom act inconclusive and ELG1 genotoxic 10%.
`O=C(Nc1cccc(-c2cnc3ccccc3n2)c1)c1ccccc1` gave SMN2 splice up -9%, NPC1 prom act 4%, FLuc modulator -13%, Rab9 prom act 17% and ELG1 genotoxic 15%.
For CCOc1ccccc1NC(=O)N1CCc2cc(S(=O)(=O)N3CCC(C)CC3)ccc21 the results were SMN2 splice up 6% and FLuc modulator -4%.
COc1cccc(/C=C/C(=O)Nc2ccccc2N2CCOCC2)c1 was read as NPC1 prom act 0%, FLuc modulator 17µM* and Rab9 prom act 9%.
`O=C(NCc1cc([N+](=O)[O-])ccc1O)c1cccnc1Sc1ccccc1` gave NPC1 prom act 2%, FLuc modulator 17µM*, Rab9 prom act -3% and ELG1 genotoxic -1%.
O=C(O)/C=C/C(=O)Nc1ccc(Cl)c(C(=O)O)c1 was read as NPC1 prom act 10%, FLuc modulator -8%, Rab9 prom act -1% and ELG1 genotoxic 3%.
Screening C/C(=N/NC(=O)c1cc(C(C)C)[nH]n1)c1cccs1 returned SMN2 splice up 11µM*, NPC1 prom act 0.4µM*, FLuc modulator 5.4µM*, Rab9 prom act 0.5µM* and ELG1 genotoxic inconclusive.
`CC(C)N(Cc1ccccc1)C(=O)c1nc(-c2ccc(Cl)cc2)n2c1CCCCC2` gave FLuc modulator -14%.
For C=CCN=c1scc(-c2ccccc2)n1/N=C/c1ccccn1 the results were SMN2 splice up 4.5µM*, NPC1 prom act 2µM*, FLuc modulator 2.4µM*, Rab9 prom act 1.3µM* and ELG1 genotoxic inconclusive.
`CCOC(=O)c1ccc(NC(=O)CSc2c(C(C)C)cnc3c2c(=O)n(C)c(=O)n3C)cc1` gave FLuc modulator -9%.
For CCCNC(=S)NNC(=O)c1cc(-c2cccnc2)nc2ccccc12 the results were NPC1 prom act -1%, FLuc modulator 19µM*, Rab9 prom act -9% and ELG1 genotoxic -2%.
`Cn1c(CS/C(N)=N/N=C/c2ccccc2)c(Br)c(=O)n1-c1ccccc1` gave SMN2 splice up 2%, NPC1 prom act 9%, FLuc modulator 15µM*, Rab9 prom act 22% and ELG1 genotoxic 3%.
`COc1cccc(Nc2nc3ccc(OC)cc3s2)c1` gave SMN2 splice up 20µM*, NPC1 prom act inconclusive, FLuc modulator 4.3µM*, Rab9 prom act 4.5µM* and ELG1 genotoxic inconclusive.
For CCc1ccc(NC(=O)c2cnccn2)cc1 the results were NPC1 prom act 1.3µM*, FLuc modulator 5.4µM*, Rab9 prom act 1.3µM* and ELG1 genotoxic inconclusive.
CN(C)/C=C(\C#N)C(=O)N/N=C/c1ccc(F)cc1 was read as SMN2 splice up 5%, NPC1 prom act 10%, FLuc modulator 17µM*, Rab9 prom act 10% and ELG1 genotoxic 4%.
For Cc1ccccc1C(=O)Nc1ccc(N2CCOCC2)nc1 the results were SMN2 splice up 9%, NPC1 prom act 21%, FLuc modulator inconclusive, Rab9 prom act 29% and ELG1 genotoxic 16%.
`CCCCC[C@H](O)/C=C/[C@H]1OC(O)C[C@H](O)[C@@H]1C/C=C\CC(=O)O` (some centres not stated) gave SMN2 splice up 1%.
For CC(=O)c1sc(NC(=O)c2ccco2)nc1-c1ccccc1 the results were SMN2 splice up 28%, NPC1 prom act inconclusive, FLuc modulator 11µM*, Rab9 prom act inconclusive and ELG1 genotoxic 15µM*.
Screening O=C(O)NCc1ccccc1 (tested in a mixture with another compound) returned SMN2 splice up -10%[9.22 µM].
`N#CCSc1ccc(-c2nc3ccccc3[nH]2)cn1` gave SMN2 splice up inconclusive, NPC1 prom act inconclusive, FLuc modulator 12µM*, Rab9 prom act inconclusive and ELG1 genotoxic inconclusive.
Screening Cc1ccc(O)c(-c2cc(-c3cccc(Br)c3)n[nH]2)c1 returned NPC1 prom act inconclusive, FLuc modulator 12µM*, Rab9 prom act 4.5µM* and ELG1 genotoxic 23µM*.
For CCC(=O)Nc1ccc(OCc2nc3ccccc3s2)cc1 the results were SMN2 splice up 5µM*, NPC1 prom act 2µM*, FLuc modulator 4.3µM*, Rab9 prom act 0.63µM* and ELG1 genotoxic 2.9µM*.
Cc1nc(NCc2ccccc2)c2nc(-c3ccccc3)n(CCCN(C)C)c2n1 was read as SMN2 splice up -4%.
Screening O=C(c1cc2c(=O)oc3ccccc3c2s1)N1CCOCC1 returned SMN2 splice up 10%, NPC1 prom act 18%, FLuc modulator 17µM*, Rab9 prom act 22% and ELG1 genotoxic 1%.
N#Cc1ccccc1NC(=O)c1ccc(-c2ccccc2Cl)o1 was read as SMN2 splice up inconclusive, NPC1 prom act 4µM*, FLuc modulator inconclusive, Rab9 prom act inconclusive and ELG1 genotoxic inconclusive.
For COc1cccc([C@@H]2Oc3ccc(OC)cc3C(=O)[C@H]2OC(=O)NC2CCCC2)c1 the results were SMN2 splice up 4%.
Screening CCc1ccc(NC(=O)CCn2cnc3ccccc3c2=O)cc1 returned FLuc modulator -14%.
`COc1ccc(C(=O)CC(=O)c2ccc(OC)cc2)cc1` gave NPC1 prom act 19%, FLuc modulator 19µM*, Rab9 prom act 15% and ELG1 genotoxic 6%.
`Cc1ccc(S(=O)(=O)c2nnn3c2nc(N2CCCC(C)C2)c2cc(Cl)ccc23)cc1C` (configuration not stated) gave SMN2 splice up -6% and FLuc modulator 0%.
O=C(Nc1cccc(-c2ccc(N3CCOCC3)nn2)c1)c1ccccc1Cl was read as NPC1 prom act inconclusive, FLuc modulator 1.7µM*, Rab9 prom act 3.5µM* and ELG1 genotoxic 11%.
COc1ccc(-n2c(=O)c3sc4ccccc4c3n(CC(=O)NCc3ccccc3)c2=O)cc1 was read as SMN2 splice up -7% and FLuc modulator -2%.

Bioassay records (PubChem BioAssay)
